Consider 60 sequences from PMC13541613, “GHT-SELEX demonstrates unexpectedly high intrinsic sequence specificity and complex DNA binding of many human transcription factors”.

Common to all, as to assay: HT-SELEX; 20 mM HEPES pH 7, 140 mM KCl, 5 mM NaCl, 1 mM K2HPO4, 2 mM MgSO4, 100 uM EGTA, ZnSO4, 0.1% Tween20; room temperature, 1 h; high values mean tight binding
What all share (details): protein: ivt; tags: eGFP (N-terminal); dsDNA, one strand shown

The target in assay [1] is ZNF721 full-length (Homo sapiens, UniProt Q8TF20-2 1-923). In short, it runs like this:
(§1)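 Full-length or DNA-binding-domain forms of a tagged transcription factor were produced in HEK293 lysate or cell-free extract and immobilised on beads. Incubation with a randomized 40-base DNA library ran for 1 h at room temperature in HEPES/KCl low-stringency buffer with Tween20, after which bound DNA was washed, heat-eluted, PCR-amplified over successive cycles and Illumina-sequenced. Binding strength is given as the relative k-mer count in selected reads, higher for tighter binding.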

Assay [2] addresses ZNF721 DBD1 (Homo sapiens, UniProt Q8TF20-2 29-461). In short, it runs like this:
as §1

The target of assay [3] is ZNF721 DBD2 (Homo sapiens, UniProt Q8TF20-2 395-923). In short, it runs like this: as §1
Chain of ZNF721 DBD2 (Q8TF20 383-911): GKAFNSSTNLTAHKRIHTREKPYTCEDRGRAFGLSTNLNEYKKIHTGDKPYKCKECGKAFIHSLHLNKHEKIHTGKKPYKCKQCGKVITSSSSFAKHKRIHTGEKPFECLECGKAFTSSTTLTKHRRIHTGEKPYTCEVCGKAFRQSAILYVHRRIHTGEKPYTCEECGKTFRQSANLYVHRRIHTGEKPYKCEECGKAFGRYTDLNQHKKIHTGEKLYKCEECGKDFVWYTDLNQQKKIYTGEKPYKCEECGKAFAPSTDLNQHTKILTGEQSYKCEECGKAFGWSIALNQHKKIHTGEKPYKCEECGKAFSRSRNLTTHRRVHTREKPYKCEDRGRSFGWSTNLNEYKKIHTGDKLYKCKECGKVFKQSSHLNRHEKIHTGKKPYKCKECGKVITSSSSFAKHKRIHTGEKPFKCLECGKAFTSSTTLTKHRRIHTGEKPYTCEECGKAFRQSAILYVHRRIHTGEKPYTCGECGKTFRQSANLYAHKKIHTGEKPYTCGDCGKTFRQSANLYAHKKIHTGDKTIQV

Chain of ZNF721 full-length (Q8TF20 other isoform, or with tags, fused parts or gaps): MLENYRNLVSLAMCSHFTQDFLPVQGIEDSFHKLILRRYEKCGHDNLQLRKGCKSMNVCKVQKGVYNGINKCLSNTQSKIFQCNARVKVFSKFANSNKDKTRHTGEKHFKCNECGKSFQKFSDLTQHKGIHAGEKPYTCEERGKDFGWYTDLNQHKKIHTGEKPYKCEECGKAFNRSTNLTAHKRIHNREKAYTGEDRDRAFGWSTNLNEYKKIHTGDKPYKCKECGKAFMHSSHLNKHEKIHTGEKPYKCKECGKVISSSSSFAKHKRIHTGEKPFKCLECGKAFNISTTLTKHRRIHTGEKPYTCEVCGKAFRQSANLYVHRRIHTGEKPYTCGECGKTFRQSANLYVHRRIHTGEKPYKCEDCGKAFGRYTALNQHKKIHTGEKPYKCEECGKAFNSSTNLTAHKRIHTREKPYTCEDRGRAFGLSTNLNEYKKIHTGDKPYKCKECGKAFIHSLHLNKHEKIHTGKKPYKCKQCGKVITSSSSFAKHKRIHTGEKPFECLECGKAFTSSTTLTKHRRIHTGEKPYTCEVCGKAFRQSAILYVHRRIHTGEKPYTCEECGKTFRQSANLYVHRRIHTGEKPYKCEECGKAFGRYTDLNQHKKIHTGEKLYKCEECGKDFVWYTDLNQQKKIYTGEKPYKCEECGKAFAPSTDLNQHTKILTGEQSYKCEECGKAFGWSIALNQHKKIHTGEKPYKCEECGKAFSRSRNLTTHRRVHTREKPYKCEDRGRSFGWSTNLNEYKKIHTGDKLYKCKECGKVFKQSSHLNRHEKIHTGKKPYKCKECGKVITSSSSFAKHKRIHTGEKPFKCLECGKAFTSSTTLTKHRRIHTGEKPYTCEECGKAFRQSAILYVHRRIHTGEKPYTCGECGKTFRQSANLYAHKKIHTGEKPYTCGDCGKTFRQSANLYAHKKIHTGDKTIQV
Chain of ZNF721 DBD1 (Q8TF20 17-449): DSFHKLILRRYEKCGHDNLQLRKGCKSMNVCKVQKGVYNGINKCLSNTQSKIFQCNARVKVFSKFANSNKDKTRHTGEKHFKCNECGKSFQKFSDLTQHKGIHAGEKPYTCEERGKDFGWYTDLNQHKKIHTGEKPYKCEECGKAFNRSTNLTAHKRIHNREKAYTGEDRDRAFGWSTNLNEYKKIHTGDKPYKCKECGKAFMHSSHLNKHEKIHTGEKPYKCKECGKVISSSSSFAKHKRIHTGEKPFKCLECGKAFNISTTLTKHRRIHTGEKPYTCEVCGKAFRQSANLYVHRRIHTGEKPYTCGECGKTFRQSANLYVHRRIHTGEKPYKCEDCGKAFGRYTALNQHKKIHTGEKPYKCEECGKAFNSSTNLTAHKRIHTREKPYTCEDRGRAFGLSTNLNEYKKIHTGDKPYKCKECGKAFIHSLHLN

CGTCCCACCC: the binding signal in assay [1] was found to be 0.127 relative 10-mer count; in assay [2], 0.00495 relative 10-mer count; in assay [3], 0.00204 relative 10-mer count.

With AACCCCACCC, the binding signal in assay [1] came out at 0.141 relative 10-mer count; in assay [2], 0.00294 relative 10-mer count; in assay [3], 0.00156 relative 10-mer count.

Consider GCCCCCACCC, for which the binding signal turned out to be 0.19 relative 10-mer count in assay [1], 0.0083 relative 10-mer count in assay [2] and 0.00407 relative 10-mer count in assay [3].

Take ACCACCACCC: the binding signal in assay [1] worked out at 0.189 relative 10-mer count; in assay [2], 0.00679 relative 10-mer count; in assay [3], 0.00611 relative 10-mer count.

Consider AGGGTGGGTG, for which the binding signal in assay [1] was 0.158 relative 10-mer count; in assay [2] it was 0.0094 relative 10-mer count; in assay [3], 0.00515 relative 10-mer count.

With CCCCCGCCGC, the binding signal in assay [1] turned out to be 0.128 relative 10-mer count; in assay [2], 0.00436 relative 10-mer count; in assay [3], 0.00168 relative 10-mer count.

Take ACCCGCCCAC: the results for the binding signal in assay [1], in assay [2] and in assay [3] were 0.115 relative 10-mer count, 0.00413 relative 10-mer count and 0.00288 relative 10-mer count, respectively.

CCCCACCAAC: the results for the binding signal in assay [1], in assay [2] and in assay [3] were 0.136 relative 10-mer count, 0.00638 relative 10-mer count and 0.00791 relative 10-mer count, respectively.

Take CAAAAAGCAG: the binding signal in assay [1] turned out to be 0.159 relative 10-mer count; in assay [2], 0.00156 relative 10-mer count; in assay [3] it was 0.172 relative 10-mer count.

For CCCGACCCCC, the binding signal in assay [1] turned out to be 0.178 relative 10-mer count; in assay [2] it was 0.00628 relative 10-mer count; in assay [3], 0.00144 relative 10-mer count.

Turning to AAAAAAGCTG, the results for the binding signal in assay [1], in assay [2] and in assay [3] were 0.303 relative 10-mer count, 0.137 relative 10-mer count and 0.00707 relative 10-mer count, respectively.

CCACAAAAAA: the values for the binding signal in assay [1], in assay [2] and in assay [3] were 0.125 relative 10-mer count, 0.00615 relative 10-mer count and 0.0663 relative 10-mer count, respectively.

AGGGGTGGTG: the binding signal in assay [1] was 0.139 relative 10-mer count; in assay [2] it was 0.00532 relative 10-mer count; in assay [3], 0.00407 relative 10-mer count.

Turning to CACCCACCAC, the binding signal in assay [1] was 0.196 relative 10-mer count; in assay [2], 0.00949 relative 10-mer count; in assay [3], 0.00779 relative 10-mer count.

For the sequence CCCCAACCAC, the results for the binding signal in assay [1], in assay [2] and in assay [3] were 0.156 relative 10-mer count, 0.00665 relative 10-mer count and 0.00515 relative 10-mer count, respectively.

In the case of CCACCCCCAA, the values for the binding signal in assay [1], in assay [2] and in assay [3] were 0.118 relative 10-mer count, 0.00546 relative 10-mer count and 0.00491 relative 10-mer count, respectively.

For CAGCGTTACC, the binding signal is 0.138 relative 10-mer count in assay [1], 0.00147 relative 10-mer count in assay [2] and 0.297 relative 10-mer count in assay [3].

Take CACCCCCCTC: the binding signal in assay [1] was found to be 0.127 relative 10-mer count; in assay [2] it was 0.00633 relative 10-mer count; in assay [3], 0.00479 relative 10-mer count.

With GCATACCCAA, the binding signal in assay [1] was determined as 0.217 relative 10-mer count; in assay [2] it was 0.00968 relative 10-mer count; in assay [3] it was 0.192 relative 10-mer count.

Regarding AAAAAAGGCA, the binding signal is 0.18 relative 10-mer count in assay [1], 0.00284 relative 10-mer count in assay [2] and 0.13 relative 10-mer count in assay [3].

On to CACACCCACC, for which the results for the binding signal in assay [1], in assay [2] and in assay [3] were 0.135 relative 10-mer count, 0.00651 relative 10-mer count and 0.00695 relative 10-mer count, respectively.

GAAAAAAGCA: the binding signal came to 0.344 relative 10-mer count in assay [1], 0.0533 relative 10-mer count in assay [2] and 0.15 relative 10-mer count in assay [3].

For CCCCTCCCCC, the binding signal in assay [1] is 0.337 relative 10-mer count; in assay [2], 0.0145 relative 10-mer count; in assay [3] it was 0.00443 relative 10-mer count.

For the sequence CCACCCCACG, the binding signal in assay [1] was found to be 0.131 relative 10-mer count; in assay [2], 0.00495 relative 10-mer count; in assay [3] it was 0.00491 relative 10-mer count.

For CCTTCCCCCC, the binding signal in assay [1] worked out at 0.104 relative 10-mer count; in assay [2], 0.00472 relative 10-mer count; in assay [3] it was 0.00264 relative 10-mer count.

Turning to AAACAGCATG, the binding signal in assay [1] was 0.284 relative 10-mer count; in assay [2] it was 0.00101 relative 10-mer count; in assay [3], 0.345 relative 10-mer count.

As to GTGGTGGGGA, the binding signal in assay [1] was determined as 0.14 relative 10-mer count; in assay [2], 0.00674 relative 10-mer count; in assay [3] it was 0.00443 relative 10-mer count.

In the case of CCCCTCACCC, the binding signal in assay [1] is 0.187 relative 10-mer count; in assay [2], 0.00711 relative 10-mer count; in assay [3], 0.00503 relative 10-mer count.

Take CCCCCCACCA: the binding signal in assay [1] was 0.231 relative 10-mer count; in assay [2], 0.00904 relative 10-mer count; in assay [3], 0.00863 relative 10-mer count.

Consider CCTCCTCCCC, for which the binding signal in assay [1] was 0.169 relative 10-mer count; in assay [2], 0.00881 relative 10-mer count; in assay [3] it was 0.00527 relative 10-mer count.

Consider ACCCCCACCC, for which the binding signal in assay [1] amounted to 0.267 relative 10-mer count; in assay [2], 0.0108 relative 10-mer count; in assay [3] it was 0.0036 relative 10-mer count.

For AAAAGCTATC, the binding signal was 0.233 relative 10-mer count in assay [1], 0.129 relative 10-mer count in assay [2] and 0.00168 relative 10-mer count in assay [3].

On to CCCCCCCCAA, for which the binding signal is 0.109 relative 10-mer count in assay [1], 0.00316 relative 10-mer count in assay [2] and 0.00288 relative 10-mer count in assay [3].

For the sequence AACCACCCCC, the binding signal in assay [1] is 0.106 relative 10-mer count; in assay [2] it was 0.00303 relative 10-mer count; in assay [3] it was 0.00276 relative 10-mer count.

Regarding CCACCACGCC, the binding signal worked out at 0.105 relative 10-mer count in assay [1], 0.00316 relative 10-mer count in assay [2] and 0.00587 relative 10-mer count in assay [3].

With ACCCCGCCCC, the binding signal was found to be 0.188 relative 10-mer count in assay [1], 0.00569 relative 10-mer count in assay [2] and 0.00192 relative 10-mer count in assay [3].

As for AAACAGCGTA, the figures for the binding signal in assay [1], in assay [2] and in assay [3] were 0.378 relative 10-mer count, 0.00115 relative 10-mer count and 0.468 relative 10-mer count, respectively.

With ACCGCCCCCC, the binding signal in assay [1] was found to be 0.135 relative 10-mer count; in assay [2] it was 0.00642 relative 10-mer count; in assay [3] it was 0.00132 relative 10-mer count.

GCATACCCAC: the results for the binding signal in assay [1], in assay [2] and in assay [3] were 0.132 relative 10-mer count, 0.00899 relative 10-mer count and 0.154 relative 10-mer count, respectively.

Take AGCGTTTCCA: the binding signal in assay [1] was 0.214 relative 10-mer count; in assay [2], 0.00252 relative 10-mer count; in assay [3] it was 0.459 relative 10-mer count.

Turning to ACCCCACACC, the binding signal amounted to 0.14 relative 10-mer count in assay [1], 0.00436 relative 10-mer count in assay [2] and 0.00276 relative 10-mer count in assay [3].

Take CAACCACCCC: the binding signal in assay [1] came out at 0.13 relative 10-mer count; in assay [2], 0.00486 relative 10-mer count; in assay [3], 0.00252 relative 10-mer count.

Consider ATCCCACCCC, for which the values for the binding signal in assay [1], in assay [2] and in assay [3] were 0.123 relative 10-mer count, 0.00573 relative 10-mer count and 0.00168 relative 10-mer count, respectively.

Regarding CCCCGCCTCC, the values for the binding signal in assay [1], in assay [2] and in assay [3] were 0.175 relative 10-mer count, 0.00738 relative 10-mer count and 0.00216 relative 10-mer count, respectively.

With CCTCCCCCCA, the binding signal in assay [1] is 0.18 relative 10-mer count; in assay [2], 0.00761 relative 10-mer count; in assay [3] it was 0.0036 relative 10-mer count.

For the sequence CCCCCGCCCC, the values for the binding signal in assay [1], in assay [2] and in assay [3] were 0.312 relative 10-mer count, 0.0117 relative 10-mer count and 0.00372 relative 10-mer count, respectively.

Regarding GCCACCCACC, the binding signal in assay [1] is 0.147 relative 10-mer count; in assay [2], 0.00605 relative 10-mer count; in assay [3] it was 0.00312 relative 10-mer count.

With CCCACCACCG, the figures for the binding signal in assay [1], in assay [2] and in assay [3] were 0.12 relative 10-mer count, 0.00514 relative 10-mer count and 0.00503 relative 10-mer count, respectively.

Take AAAAAAAAAG: the binding signal in assay [1] was determined as 0.384 relative 10-mer count; in assay [2], 0.0474 relative 10-mer count; in assay [3] it was 0.0982 relative 10-mer count.

As to AAAGCAGTAC, the results for the binding signal in assay [1], in assay [2] and in assay [3] were 0.156 relative 10-mer count, 0.0228 relative 10-mer count and 0.0905 relative 10-mer count, respectively.

For CACCCCAACC, the binding signal in assay [1] turned out to be 0.142 relative 10-mer count; in assay [2] it was 0.0061 relative 10-mer count; in assay [3] it was 0.00407 relative 10-mer count.

For GAAAAAAAGC, the binding signal in assay [1] was 0.29 relative 10-mer count; in assay [2] it was 0.0712 relative 10-mer count; in assay [3], 0.0678 relative 10-mer count.

With CCCATCCCCA, the binding signal in assay [1] was found to be 0.106 relative 10-mer count; in assay [2], 0.00472 relative 10-mer count; in assay [3] it was 0.00551 relative 10-mer count.

CCCCCTCACC: the figures for the binding signal in assay [1], in assay [2] and in assay [3] were 0.149 relative 10-mer count, 0.00624 relative 10-mer count and 0.00372 relative 10-mer count, respectively.

Consider CAAAACAGCA, for which the binding signal in assay [1] is 0.21 relative 10-mer count; in assay [2], 0.00119 relative 10-mer count; in assay [3], 0.205 relative 10-mer count.

Turning to CCCCCACCAC, the binding signal in assay [1] came to 0.312 relative 10-mer count; in assay [2], 0.0133 relative 10-mer count; in assay [3], 0.00707 relative 10-mer count.

Regarding CCACCCTCCC, the values for the binding signal in assay [1], in assay [2] and in assay [3] were 0.246 relative 10-mer count, 0.0111 relative 10-mer count and 0.00467 relative 10-mer count, respectively.

Consider AAAGCGTACC, for which the figures for the binding signal in assay [1], in assay [2] and in assay [3] were 0.109 relative 10-mer count, 0.0281 relative 10-mer count and 0.0144 relative 10-mer count, respectively.

For CGTCCCCCAC, the binding signal in assay [1] turned out to be 0.104 relative 10-mer count; in assay [2], 0.00468 relative 10-mer count; in assay [3], 0.00407 relative 10-mer count.

Regarding GGTGGGTGGA, the values for the binding signal in assay [1], in assay [2] and in assay [3] were 0.13 relative 10-mer count, 0.00615 relative 10-mer count and 0.00611 relative 10-mer count, respectively.
